Measured values taken from PubChem BioAssay AID2279 (Southern Research Specialized Biocontainment Screening …, 2010).
Measured potencies and affinities stand elsewhere.

Assay: HIV-1 Env-mediated cell fusion inhibitors, dose response, CCR5-tropic Env (AID 2279)
Settings: CCR5-tropic HIV-1 Env, reporter read-out; series mostly up to 50 µM; inhibition: at the top concentration; call rule not given here

inhibition, inactive:
O=C1/C(=C2\C(=O)N(Cc3ccc(F)cc3)c3ccccc32)SC(=S)N1CCS(=O)(=O)O -4.42%, COc1cc(/C=C2\C(=N)N3N=C(S(C)(=O)=O)SC3=NC2=O)ccc1OS(=O)(=O)c1ccccc1 9.44%, O=C1NN(c2ccccc2)C(=O)/C1=C\c1cccc(OC(=O)c2cccs2)c1 10.8%, Cc1ccc(-c2cc(C(=O)Nc3ccc(S(=O)(=O)Nc4onc(C)c4C)cc3)c3ccccc3n2)cc1 -9.23%, NS(=O)(=O)c1cc(C(=O)NC2CCSc3ccccc32)ccc1Cl (stereo unspecified) -1.13%, Cc1ccc(F)c(NC(=O)/C(C#N)=C(\O)c2ccc(C(C)(C)C)cc2)c1 25%
